Experimental findings from PubChem BioAssay (NCI) are described below.

Where “and” joins values, the source holds several entries; their conditions need not be identical. Identical values can stand only once. This is part of a sample that, as a whole, favours compounds with a hit. Of some 83,000 tested, about 20% had one in any assay.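 The endpoint reported here, percent growth, reads 100 for growth as untreated, 0 for no net growth and -100 for all cells dead.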 Calls of active or inactive are those of the source. How the source made its calls: active means growth percent below 10; inactive means the rest.

One test concerns ACHN renal. Briefly: NCI-60 one-dose screen, 48 h (100 = growth as untreated, 0 = no growth, -100 = all killed). The settings on record: 10 µM unless noted.
Regarding `O=[N+]([O-])c1ccc(NC(=S)NNC(=S)Nc2ccc(Br)cc2)cc1`, the growth is 70.8% (inactive). The same measure, in the same setting: to `C#C[C@]1(O)CC[C@H]2[C@@H]3CC=C4c5sc(N6CCN(C)CC6)nc5CC[C@]4(C)[C@H]3CC[C@@]21C` belongs 47.2% (inactive); to `CN1CCN(Cc2ccc(NC(=O)c3cncc(C#Cc4cnc5ccc(NCCO)nn45)c3)cc2C(F)(F)F)CC1`, 8.5% (active); to `C#CCOc1cccc(/C(N)=N/C(N)=N/c2nc3ccccc3s2)c1`, 81.4% (inactive).

Take `NC(N)=NS(=O)(=O)c1ccc(N=Nc2c(N)nn(-c3ccc([N+](=O)[O-])cc3[N+](=O)[O-])c2N)cc1`: the growth was 101% (inactive). Still for that read-out and setting: to `N#Cc1c(-c2cccs2)cc(-c2cnccn2)nc1SCC(=O)N/N=C/c1cccs1` belongs 49.8% (inactive); to `COc1cc(C(=O)c2cc(C(C)=O)c3ccc(C)cn23)cc(OC)c1OC`, 51.3% (inactive); to `Brc1ccc(-c2cc(-c3ccc4c(c3)OCCO4)n[nH]2)s1`, 47.9% (inactive).

Another test deals with CAKI-1 renal. Described as above. The settings on record: 10 µM unless noted.
With `N#Cc1nc(-c2ccccc2)oc1N1CCC(C2(C(F)(F)F)N=N2)CC1`, the growth is 84.8% (inactive). Take `CNC(=O)c1cc(N2CCc3cc(NC(=O)Nc4ccc(N5CCOCC5)c(C(F)(F)F)c4)ccc32)ccn1`: the growth was 44.3% (inactive).

Consider `O=C(CCCCCCNC(=O)C(O)(O)C(F)(F)F)Nc1ccc(Br)cc1`, for which the growth was -13.9% (active). Same read-out and setting: then `Cc1csc(/N=C(N)/N=C(\N)c2cccnc2)n1`, with 60.1% (inactive); and `C=C1CCc2nc(SCC(=O)O)ccc2N1`, with 97.3% (inactive). On the same count and under the same terms, then `CCCCOc1ccc(S(=O)(=O)N2CCN(c3nc(C)cc(N4CCOCC4)n3)CC2)cc1`, with 19.8% (inactive); and `CCn1c2ccc(/C=N/N(C)S(=O)(=O)CCN(C)C)cc2c2cc(/C=N/N(C)S(=O)(=O)CCN(C)C)ccc21`, with 48.1% (inactive).

`NCCNC(=O)c1cccc(COc2ccccc2NC(=O)c2cc(Br)c(Br)[nH]2)c1`: the growth was 90.1% (inactive). Consider `CNC(=O)Nc1ccc(Nc2cc(-c3ccc(-n4cccn4)cc3)[nH]n2)c(C)c1`, for which the growth is 113% (inactive).

In the case of `CCN(CC)c1ccc(/C=N/NC(=O)c2ccc(S(N)(=O)=O)cc2)c(O)c1`, the growth is 22.1% (inactive). Same read-out and setting: then `COc1cc(-c2nc(-c3ccccc3)[nH]c2-c2ccnc(NCCCNS(=O)(=O)c3cccc(F)c3)n2)ccc1F`, with 106% (inactive); and `C/C=C/CC(C)C(O)[C@H](NC(=O)[C@@H]1CCCN1C(=O)[C@](C)(CC)NC(=O)CCCCCCCCC)C(=O)N[C@@](C)(CC)C(=O)N[C@@H](CCC(N)=O)C(=O)N[C@H](CCC(N)=O)C(=O)NC(C)(C)C(=O)NC(C)(C)C(=O)N[C@@H](CCC(N)=O)C(=O)N[C@H](CC(C)C)C(=O)N[C@H](CO)CC(C)C` (some centres undefined), with 42% (inactive) and -69.1% (active); and `O=S(=O)(NCCCNc1nccc(-c2[nH]c(-c3ccccc3)nc2-c2ccc(F)c(O)c2)n1)c1ccc(C(F)(F)F)cc1`, with 40.5% (inactive). The same measure, in the same setting: then `N#Cc1c(-c2cccs2)c(C#N)c(=O)n(Cc2nc3ccccc3[nH]2)c1N`, with 80.7% (inactive); and `Cc1ccc2c(n1)C(=O)C(Cl)=C(Nc1ccccc1C(=O)OC(C)(C)C)C2=O`, with -92.4% (active); and `Brc1cccc(-c2cc(-c3ccc4c(c3)OC=CO4)[nH]n2)c1`, with 29.9% (inactive). The same measure, in the same setting: to `CN1CCN(CCCCCC(=O)Nc2nc(-c3cccc(NS(=O)(=O)c4cccc5c(N(C)C)cccc45)c3)cs2)CC1` belongs 74.3% (inactive); to `O=C(CSc1nnc(-c2ccc(Cl)cc2)n1-c1ccccc1)Nc1ccc(Cl)cc1`, 50.9% (inactive). Regarding `NC1[C@H]2CN(c3cnc(C(=O)Nc4cc(F)cc5cccnc45)cn3)C[C@@H]12` (some centres undefined), the growth was 49.9% (inactive). On the same count and under the same terms, to `CC1CCN(CC(=O)Nn2c(COc3ccccc3)nc3ccccc3c2=O)CC1` belongs 71.2% (inactive).

Regarding `CCCCSC1=C(Cl)CN(c2ccccc2)C1=O`, the growth was 94% (inactive).

On to `CC1=Cc2ccccc2OC12C=Cc1ccccc1O2` (centres undefined), for which the growth is 78.5% (inactive).

Regarding `Brc1ccc(-c2cc(-c3ccc4c(c3)OC=CO4)n[nH]2)s1`, the growth is 62.9% (inactive). The same measure, in the same setting: to `CC1=C(C)C(=O)C(Nc2cccc(C(=O)OC(C)(C)C)c2)=CC1=O` belongs 71.5% (inactive). As to `CCCC/C(=C\c1ccc(O)c(O)c1)C(=O)NC(Cc1ccccc1)C(=O)C(=O)NCCc1ccc(OC)cc1` (centres undefined), the growth is 96.5% (inactive). Same read-out and setting: to `CCN(CC)c1ccc(/C=N/NC(=O)c2ccc(NS(C)(=O)=O)cc2)c(O)c1` belongs 18.8% (inactive).
